These results are taken from PubChem BioAssay (Tox21).

The nature of experiment [1]: qHTS assay to identify small molecule agonists of the peroxisome proliferator-activated receptor delta (PPARd) signaling pathway - cell viability counter screen (AID 743211). Further: nearly all actives have a fitted effect of over 55% in size. Further: potency means the concentration at half of the fitted maximal effect. An outline of the steps: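 qHTS cell viability: PPARd-bla HEK293H; 17 h cpd, 37C; CellTiter-Glo, luminescence at 30 min RT.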
For orientation: Quantitative high-throughput screening tests each substance at several concentrations.

Experiment [2] in a line: qHTS assay to identify small molecule antagonists of the peroxisome proliferator-activated receptor delta (PPARd) signaling pathway - cell viability counter screen (AID 743213). Further: nearly all actives have a fitted effect of over 50% in size. Further: potency means the concentration at half of the fitted maximal effect. In outline: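 Cytotoxicity counter screen: CellTiter-Glo luminescence read 30 min after addition, in the same wells as the reporter assay. There, PPARd UAS-bla HEK293H cells (3000/well) were treated 17 h at 37 C with compound and 300 nM L165041.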

In experiment [3] the target is Peroxisome proliferator-activated receptor delta (Homo sapiens) (UniProt Q03181). Nature of the experiment: qHTS assay to identify small molecule antagonists of the peroxisome proliferator-activated receptor delta (PPARd) signaling pathway (AID 743215; active means well fitted inhibition curve with a large enough effect in the signal ratio in the repeat runs, not every such curve was filed as active; the % refers to the signal ratio;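 further: cells stimulated with agonist L165041 at 300 nM final during compound exposure; series mostly up to about 62 µM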). In outline: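 With L165041 present at 300 nM final, compounds were incubated 17 h at 37 C on PPARd UAS-bla HEK293H cells. A FRET-based beta-lactamase substrate was then applied for 2 h at room temperature and fluorescence intensity recorded.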
Chain of Peroxisome proliferator-activated receptor delta (Homo sapiens) (Q03181 whole entry, looked up): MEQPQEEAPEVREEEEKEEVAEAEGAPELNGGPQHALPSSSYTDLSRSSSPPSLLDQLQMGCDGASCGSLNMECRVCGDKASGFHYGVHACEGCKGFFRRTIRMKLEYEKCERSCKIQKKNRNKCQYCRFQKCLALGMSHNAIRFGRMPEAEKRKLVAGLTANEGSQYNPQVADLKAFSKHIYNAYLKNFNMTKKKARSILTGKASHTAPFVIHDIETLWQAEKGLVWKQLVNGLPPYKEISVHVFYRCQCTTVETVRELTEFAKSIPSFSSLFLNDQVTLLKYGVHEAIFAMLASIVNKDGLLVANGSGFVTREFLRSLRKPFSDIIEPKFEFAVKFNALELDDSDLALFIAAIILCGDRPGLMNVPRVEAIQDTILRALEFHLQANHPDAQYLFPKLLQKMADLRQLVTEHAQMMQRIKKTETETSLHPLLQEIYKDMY

Experiment [4] in a line: qHTS assay to identify small molecule agonists of the farnesoid-X-receptor (FXR) signaling pathway - cell viability counter screen (AID 743218). Further: nearly all actives have a fitted effect of over 45% in size. In outline:
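After 16 h at 37 C with test compounds, FXR-bla HEK 293T cells were given LiveBLAzer B/G substrate for 2 h at RT and then CellTiter-Glo; luminescence was taken after 30 min.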

Experiment [5] is described as follows: qHTS assay to identify small molecule antagonists of the farnesoid-X-receptor (FXR) signaling pathway - cell viability counter screen (AID 743221; active means well fitted cell-killing curve with a large enough effect in the repeat runs, not every such curve was filed as active; further: nearly all actives have a fitted effect of over 50% in size). In outline: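 After a 5 h settling period, FXR-bla HEK 293T cells receive compound and chenodeoxycholic acid (50 uM final) and incubate 16 h at 37 C; CellTiter-Glo luminescence, read after 30 min at room temperature, reports cell viability.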

The target in experiment [6] is Vitamin D3 receptor (Homo sapiens) (UniProt P11473). Nature of the experiment: qHTS assay to identify small molecule agonists of the vitamin D receptor (VDR) signaling pathway (AID 743222; calls by dose curve; further: potency means the concentration at half of the fitted maximal effect). In outline: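 VDR-bla cells were seeded, left 4 h, treated with compounds in DMSO for 16 h, incubated 2 h at RT with B/G FRET substrate, and read for fluorescence.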
Chain of Vitamin D3 receptor (Homo sapiens) (P11473 whole entry, looked up): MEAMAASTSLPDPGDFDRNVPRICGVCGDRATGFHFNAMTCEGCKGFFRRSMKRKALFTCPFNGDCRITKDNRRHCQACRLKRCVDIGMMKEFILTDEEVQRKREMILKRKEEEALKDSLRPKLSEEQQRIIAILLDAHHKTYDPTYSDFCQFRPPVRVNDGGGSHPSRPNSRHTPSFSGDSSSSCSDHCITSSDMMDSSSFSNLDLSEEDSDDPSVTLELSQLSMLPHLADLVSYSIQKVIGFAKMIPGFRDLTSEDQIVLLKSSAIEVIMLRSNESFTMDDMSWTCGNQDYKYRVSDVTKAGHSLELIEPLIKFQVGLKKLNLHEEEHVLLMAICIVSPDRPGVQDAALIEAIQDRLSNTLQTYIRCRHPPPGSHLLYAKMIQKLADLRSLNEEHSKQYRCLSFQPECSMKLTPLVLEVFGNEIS
Experiment [7] shares this target. Nature of the experiment: qHTS assay to identify small molecule antagonists of the vitamin D receptor (VDR) signaling pathway (AID 743223; active means well fitted inhibition curve with a large enough effect in the signal ratio in the repeat runs, not every such curve was filed as active; the % refers to the signal ratio; further: potency means the concentration at half of the fitted maximal effect). An outline of the steps:
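Reporter line VDR-bla; stimulus 1alpha,25-(OH)2 vitamin D3, 3 nM final; compound co-addition, 16 h 37C/5% CO2; LiveBLAzer B/G substrate 2 h RT; fluorescence intensity.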

Experiment [8] deals with Bile acid receptor (Homo sapiens) (UniProt Q96RI1). Nature of the experiment: qHTS assay to identify small molecule agonists of the farnesoid-X-receptor (FXR) signaling pathway (AID 743220; active means well fitted activation curve with a large enough effect in the signal ratio in the repeat runs, not every such curve was filed as active; the % refers to the signal ratio). In outline: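 Beta-lactamase reporter under UAS control in GeneBLAzer FXR HEK 293T cells (5000/well) measured with LiveBLAzer FRET substrate after 2 h at room temperature. Compound exposure lasted 16 h at 37C.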
Chain of Bile acid receptor (Homo sapiens) (Q96RI1 whole entry, looked up): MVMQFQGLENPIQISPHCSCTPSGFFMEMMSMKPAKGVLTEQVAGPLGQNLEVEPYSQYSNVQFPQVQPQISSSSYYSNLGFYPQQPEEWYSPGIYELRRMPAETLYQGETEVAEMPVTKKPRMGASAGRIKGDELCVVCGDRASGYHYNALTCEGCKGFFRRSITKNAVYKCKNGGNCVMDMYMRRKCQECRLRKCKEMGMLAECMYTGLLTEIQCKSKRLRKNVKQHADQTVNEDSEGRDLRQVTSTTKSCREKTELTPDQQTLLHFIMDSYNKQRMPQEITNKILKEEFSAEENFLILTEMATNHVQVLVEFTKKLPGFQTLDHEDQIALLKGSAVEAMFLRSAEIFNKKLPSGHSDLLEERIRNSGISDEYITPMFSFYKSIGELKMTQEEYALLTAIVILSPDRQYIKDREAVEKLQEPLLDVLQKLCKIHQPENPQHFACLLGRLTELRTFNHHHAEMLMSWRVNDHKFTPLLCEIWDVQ

The target in experiment [9] is Peroxisome proliferator-activated receptor delta (Homo sapiens) (UniProt Q03181). Nature of the experiment: qHTS assay to identify small molecule agonists of the peroxisome proliferator-activated receptor delta (PPARd) signaling pathway (AID 743212; calls by dose curve). In outline:
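A PPARd-bla HEK293H line with beta-lactamase under an Upstream Activator Sequence is treated with compounds at 37 C. Substrate loading for 2 h at room temperature precedes the fluorescence measurement.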

The target in experiment [10] is Bile acid receptor (Homo sapiens) (UniProt Q96RI1). Nature of the experiment: qHTS assay to identify small molecule antagonists of the farnesoid-X-receptor (FXR) signaling pathway (AID 743217; active means well fitted inhibition curve with a large enough effect in the signal ratio in the repeat runs, not every such curve was filed as active; the % refers to the signal ratio). An outline of the steps: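 In this cell-based antagonist screen, inhibition of CDCA-driven (50 uM final) UAS-beta-lactamase expression in HEK 293T cells was measured by FRET fluorescence following 16 h compound exposure at 37 °C.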

Values joined by “and” are separate entries in the source; they are usually repeats but may differ in a detail not shown here. Equal entries are not always repeated. Results filed as inconclusive are left out. The source holds several records for some structures; these can differ, active in one and inactive in another. Active and inactive are the calls of the source. Unless noted, the call rests on the fitted dose curve; in most records, active means well fitted curve in the direction sought with a large enough effect in the repeat runs; inconclusive means weak or mixed curves; inactive means no such curve, though single readings can be large; an effect the other way counts as inactive or inconclusive.

`CC1COc2ccccc2N1C(=O)C(Cl)Cl` (stereo not drawn): the Potency entry in [1], in [2], in experiment [4], in [5] and in [6] was “inactive” throughout. Besides, in [3], the outcome was inactive.
On to `Oc1ccc2ccccc2c1`, for which the Potency entry in [1], in experiment [4], in experiment [5], in experiment [6] and in experiment [7] was “inactive” each time. Besides, the Potency result in [2] was “inactive and 3.89 µM (active)”.
For the molecule `Oc1c(Cl)cc(Cl)c(Cl)c1Cl`, the Potency entry in experiment [1], in [2], in [5] and in experiment [6] was “inactive” throughout. The outcome in experiment [3] and in experiment [8] was inactive.
Regarding `O=C(O)c1cc(-c2ccccc2)nc2ccccc12`, the Potency result in [1], in [4], in [5], in experiment [6] and in experiment [7] was “inactive” throughout. Besides, the call in experiment [9], in [3], in experiment [10] and in [8] was inactive.
`CN(CCOc1ccc(CC2SC(=O)NC2=O)cc1)c1ccccn1` (stereo not drawn): the Potency entry in [1], in experiment [2], in experiment [4] and in [5] was “inactive” each time. In addition, the outcome in experiment [10] and in experiment [8] was inactive.
On to `CCCCCCC(C)(C)S`, for which the Potency result in [1], in experiment [2], in [4] and in experiment [5] was “inactive” each time. Also, the result in [10] and in [8] was inactive.
Turning to `OC[C@@H](O)[C@@H](O)[C@H](O)[C@@H](O)CO`, the Potency entry in experiment [1], in [2], in experiment [4], in [5] and in experiment [6] was “inactive” throughout.
Turning to `COCC(C)O` (stereo not drawn), the Potency entry in experiment [1], in experiment [2], in [4], in [5] and in [6] was “inactive” throughout.
Take `C=C1CC[C@H](O)CC1=C/C=C1\CCC[C@]2(C)[C@@H]([C@H](C)/C=C/[C@H](C)C(C)C)CC[C@@H]12`: the Potency in [1] was 54.5 µM (active) and 6.16 µM (active); in experiment [6], 3.86 µM (active). In addition, the Potency result in experiment [2] and in [5] was “inactive” each time. Also, the molecule was classed as inactive in [3] and in [8].
Regarding `CC1(C)CC(N=C=O)CC(C)(CN=C=O)C1` (stereo not drawn), the Potency result in [1], in [2], in experiment [4], in [5] and in [6] was “inactive” in each case. The molecule was called inactive in experiment [10] and in [8].
Regarding `Cc1cc(NS(=O)(=O)c2ccc(N)cc2)no1`, the Potency entry in [1], in [2], in experiment [4], in experiment [5], in experiment [6] and in experiment [7] was “inactive” in each case. Besides, the outcome in experiment [10] and in experiment [8] was inactive.
Turning to `CN(C)c1cccc(O)c1`, the Potency result in [1], in experiment [4], in experiment [5] and in [6] was “inactive” each time. Further, the outcome in experiment [9] and in experiment [3] was inactive.
Consider `COC(=O)Nc1nc2ccc(Sc3ccccc3)cc2[nH]1`, for which the molecule was called inactive in [9]. For the same molecule, the Potency result in [2], in [4], in experiment [5] and in experiment [6] was “inactive” each time.
Take `COC(=O)c1ccc(C(=O)OC)cc1`: the Potency entry in experiment [1], in experiment [2], in [4], in experiment [5] and in experiment [6] was “inactive” each time.
For the molecule `Cc1cc(Cc2ccc(N)c(C)c2)ccc1N`, the Potency entry in experiment [1], in experiment [2], in [4] and in [5] was “inactive” in each case. For the same molecule, the result in experiment [10] and in experiment [8] was inactive.
For the molecule `NCCc1ccc(O)c(O)c1`, the Potency result in experiment [1], in experiment [2], in experiment [4], in [5], in [6] and in experiment [7] was “inactive” throughout. Moreover, the call in experiment [10] and in experiment [8] was inactive.
On to `Cc1cc(O)c2c(c1)C(=O)c1cc(O)cc(O)c1C2=O`, for which the Potency entry in [2] and in experiment [5] was “inactive” throughout.
Regarding `Nc1c(S(=O)(=O)O)cc(Br)c2c1C(=O)c1ccccc1C2=O`, the Potency entry in experiment [1], in experiment [2], in [4], in experiment [5] and in [6] was “inactive” in each case.
For `C[C@@H](O)[C@H]1C(=O)N2C(C(=O)O)=C(S[C@@H]3CN[C@H](C(=O)N(C)C)C3)[C@H](C)[C@H]12`, the Potency result in experiment [1], in [2], in [4], in experiment [5] and in experiment [6] was “inactive” each time.
On to `O=C1N=C(O)CN1/N=C/c1ccc(-c2ccc([N+](=O)[O-])cc2)o1`, for which the Potency entry in [1], in experiment [2], in [5], in [6] and in [7] was “inactive” each time.
With `CC(C)NCC(O)COc1cccc2ccccc12` (stereo not drawn), the Potency result in experiment [1], in [4], in experiment [5] and in experiment [6] was “inactive” in each case. The Potency in experiment [2] is 49.5 µM (active) and 21.9 µM (active). Further, the call in experiment [10] and in [8] was inactive.
Regarding `NC(=O)NNc1ccccc1`, the Potency entry in experiment [1], in experiment [2], in experiment [4], in [5], in [6] and in experiment [7] was “inactive” in each case.
In the case of `CC(=O)CCc1ccccc1`, the Potency result in experiment [1], in [2], in experiment [4], in experiment [5] and in experiment [6] was “inactive” throughout.
`CC1=C(CC(=O)O)c2cc(F)ccc2/C1=C\c1ccc(S(C)=O)cc1` (stereo not drawn): the Potency entry in experiment [1], in experiment [2], in [4] and in [5] was “inactive” each time. The result in [3] was inactive.
In the case of `CC#C[C@]1(O)CC[C@H]2[C@@H]3CCC4=CC(=O)CCC4=C3[C@@H](c3ccc(N(C)C)cc3)C[C@@]21C`, the Potency result in [2] and in experiment [5] was “inactive” throughout.
Consider `S=c1nc[nH]c2nc[nH]c12`, for which the Potency in experiment [1] is 23.9 µM (active). The outcome in experiment [9] and in [3] was inactive. In addition, the Potency entry in experiment [4] is “inactive”.
For the molecule `OCC#CCO`, the Potency result in [1], in experiment [2], in [4], in [5], in [6] and in experiment [7] was “inactive” throughout. Also, the result in [10] and in [8] was inactive.
Consider `CC1=C(/C=C/C(C)=C/C=C/C(C)=C/CO)C(C)(C)CCC1`, for which the Potency result in experiment [2], in experiment [4] and in [5] was “inactive” in each case. In addition, the outcome in experiment [3] was inactive.
Consider `CC1(C)O[C@@H]2C[C@H]3[C@@H]4C[C@H](F)C5=CC(=O)CC[C@]5(C)[C@H]4[C@@H](O)C[C@]3(C)[C@]2(C(=O)CO)O1`, for which the Potency result in experiment [1], in experiment [2], in experiment [4], in experiment [5] and in [6] was “inactive” throughout. Besides, the molecule was classed as inactive in experiment [3].
As to `CC(=O)Nc1ccc(C(=O)O)cc1`, the Potency result in [1], in [2], in experiment [4] and in experiment [5] was “inactive” throughout.
For `C/C=C(C)/C=C/C=C(C)C`, the Potency result in experiment [1], in experiment [2], in experiment [5], in experiment [6] and in [7] was “inactive” in each case.
For the molecule `CC1Cc2ccccc2N1NC(=O)c1ccc(Cl)c(S(N)(=O)=O)c1` (stereo not drawn), the Potency entry in experiment [1], in experiment [2], in experiment [4] and in [5] was “inactive” each time.
Regarding `OC[C@@H](O)[C@H](O)[C@H](O)[C@@H](O)CO`, the Potency result in [1], in [2], in experiment [4], in experiment [5] and in experiment [6] was “inactive” throughout.
Regarding `CC(C)n1c(/C=C/[C@@H](O)C[C@@H](O)CC(=O)O)c(-c2ccc(F)cc2)c2ccccc21`, the Potency result in [1], in [4] and in experiment [5] was “inactive” throughout.
With `C=C(C)C(=O)OCCCCCC`, the Potency entry in experiment [1], in [2], in [4], in [5], in [6] and in experiment [7] was “inactive” throughout. Moreover, the result in experiment [9] was inactive.
`CS(=O)(=O)Nc1ccc([N+](=O)[O-])cc1Oc1ccccc1`: the Potency result in experiment [1], in [2], in experiment [4], in [5] and in experiment [6] was “inactive” each time.
On to `CN(C)c1ccc(C(=N)c2ccc(N(C)C)cc2)cc1`, for which the call in [9] was inactive. Besides, the Potency entry in experiment [2], in experiment [4], in experiment [5] and in [6] was “inactive” each time. Also, in experiment [7], the Potency was 5.93 µM (active).
